Each compound was assayed on T1, LZK. Conditions: concentration: 1 μM, replicates: in singlicate; n = 1.
T1 construct: gene MAP3K13
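Further: KINOMEscan kinase panel screen.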

Row | Compound | %Inh [%]
1 | Nc1ncnc2c1nc(-c1ccccc1)n2-c1ccccc1 [SKF-97293] | 4
2 | CC(=O)Nc1nc2cnc(Nc3cc(NC(=O)c4cccc(C5(C#N)CC5)c4Cl)ccc3C)nc2s1 | 6
3 | c1ccc(Oc2ccc(Nc3ccnc4cc(-c5ccc(CNCCN6CCOCC6)o5)ccc34)cc2)nc1 [GW567145] | 32
4 | Cn1cc(-c2[nH]c3cc(NC(=O)[C@H](N)C4CCCCC4)cc4c3c2C=NNC4=O)cn1 | 0
5 | CC(C)c1nc(-c2cccc(NS(=O)(=O)c3c(F)cccc3F)c2F)c(-c2ccnc(Nc3ccc(N4CCOCC4)nc3)n2)s1 [GSK2008607] | 95.8
6 | COc1cc(Nc2nccc(-c3c(-c4cccc(NC(=O)c5c(F)cccc5F)c4)nn4ccccc34)n2)cc(OC)c1OC [GSK323521] | 0
7 | COc1cc(Nc2nccc(N3CCC(NC(=O)c4cc5ccccc5s4)C3)n2)cc(OC)c1OC (centres unmarked) [GSK1379760] | 30
8 | Fc1ccc(-c2ncn(C3CCNCC3)c2-c2ccnc(Oc3ccc(-c4ccccc4)cc3)n2)cc1 [SB-245391] | 0
9 | COc1cc2c(cc1OCCN1CCNCC1)ncc1c3ccc(C#N)cc3[nH]c21 | 100
10 | Cl.Cl.NCC(NCc1ccc(-c2ccnc3[nH]ccc23)s1)c1ccccc1 (centres unmarked) [GSK1321565] | 40
11 | O=c1[nH]cc(-c2ccc(N3CCOCC3)cc2)c2sc(-c3cn[nH]c3)cc12 [GSK2276055] | 0
12 | O=C(Nc1cccc(-c2nn3ccccc3c2-c2ccnc(Nc3cccc(F)c3)n2)c1)c1c(F)ccc(F)c1Cl [GSK357952] | 0
13 | COC(=O)Nc1nc2cc(Oc3ccc(NC(=O)Nc4cc(C(F)(F)F)ccc4F)cn3)ccc2[nH]1.Cl.Cl [GW681170] | 21
14 | COCCOCCOc1cc2ncc3c4ccc(C#N)cc4[nH]c3c2cc1OC | 1
15 | c1ccc(-c2n[nH]cc2Nc2ccnc3ccccc23)nc1 [GW694077] | 0
16 | C[C@@H](Oc1cc(-n2cnc3cc(-c4ccnc(NCCS(C)(=O)=O)c4)ccc32)sc1C(N)=O)c1ccccc1Cl [GSK907232] | 0

Row | Compound | %Inh [%]
17 | CN1CCN(CCCNc2nccc(-c3c(-c4ccc(F)cc4)nn4cc(C(F)(F)F)ccc34)n2)CC1 [GW621581] | 0
18 | Oc1cc(Nc2ccnc3cc(I)ccc23)ccc1F [GW552771] | 9
19 | COc1ccc(-c2coc3ccc(-c4nnc(SCc5ccc(OC)c(C(F)(F)F)c5)o4)cc23)cc1 | 0
20 | Cl.c1ccc(-c2ccc3c(Nc4ccc5[nH]ncc5c4)ccnc3c2)nc1 [GW440137] | 1
21 | COc1ccc(CNC(=O)NC2CCN(c3ccnc(Nc4ccc(F)cc4)n3)CC2)cc1 [GSK1379788] | 25
22 | Cn1cc(-c2ccc3c(c2)CCN3C(=O)Cc2cccc(Cl)c2)c2c(N)ncnc21 [GSK2606590] | 0
23 | Cl.NC(=O)c1cccc(Nc2nccc(Nc3ccc(Oc4c(Cl)cccc4Cl)c(Cl)c3)n2)c1 [GW659009] | 0
24 | Cc1ccc(F)c(C(=O)Nc2cccc(-c3nn4ccccc4c3-c3ccnc(Nc4cccc(F)c4)n3)c2)c1F [GSK361061] | 0
25 | Cc1occc1-c1ncc(OC[C@@H](N)Cc2c[nH]c3ccccc23)cc1-c1ccc2[nH]nc(C)c2c1.O=C(O)C(F)(F)F [GSK682037] | 0
26 | Cc1cccc(Nc2nc(N[C@H]3CCNC3)ncc2C(N)=O)c1.Cl [GSK2197149] | 0
27 | CN(c1ccc(NC(=O)Nc2cc(C(F)(F)F)ccc2F)cc1)c1ccnc(Nc2ccc(S(N)(=O)=O)cc2)n1 [GW809893] | 0
28 | CNC(=O)c1ccccc1Nc1nc(Nc2ccc(N3CCOCC3)cc2)ncc1Cl.Cl [GSK1576028] | 89
29 | Cl.Cl.NCC(NC(=O)c1cc(-c2ccccc2)c(-c2ccnc3[nH]ccc23)s1)c1ccccc1 (centres unmarked) [GSK1321561] | 0
30 | NCCCC(NC(=O)c1cc(Br)c(-c2ccnc3[nH]ccc23)s1)c1ccccc1.O=C(O)C(F)(F)F.O=C(O)C(F)(F)F (centres unmarked) [GSK1287544] | 0
31 | O=C(Nc1cccc(Oc2ccc3nc(NC(=O)C4CC4)cn3n2)c1)c1ccccc1C(F)(F)F | 0
32 | Nc1n[nH]c2cnc(-c3ccccc3)cc12 [SB-642124] | 0
